Source: PubChem BioAssay (several laboratories)
sEH activator – soluble epoxide hydrolase activators, primary screen, biochemical, human sEH; activation, % at 2 µM; 91,000 compounds, 0.04% hits; purified human sEH enzymatic activity, activator screen; Bifunctional epoxide hydrolase 2 (Homo sapiens), P34913; in the data active = activation above about 37%
sEH inhibitor – soluble epoxide hydrolase inhibitors, primary screen, biochemical, human sEH | Bifunctional epoxide hydrolase 2 (Homo sapiens), P34913 | recombinant human sEH enzymatic activity assay | inhibition, % at 2 µM | 91,000 compounds, 0.34% hits; in the data active = inhibition above about 80%
CYP2C19 inhib – blockers of cytochrome P450 2C19 activity – biochemical, luminescence, ADME assay, primary screen. P33261. 96,000 compounds, 21% hits. CYP2C19 Supersomes, luciferin-H EGE luminescence, 30 min. inhibition, % at 5 µM;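 active = CYP2C19 inhibition above a set limit at 5 µM in the primary screen, cut at about 50% in these data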;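 note: plate controls were negative control wells for no effect and 2.5 mM tranylcypromine positive control for full effect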
CYP2C9 activ – human CYP2C9 activators, primary screen, biochemical, luminescence. 96,000 compounds, 1.4% hits. recombinant CYP2C9, luciferin-H conversion; hits give high values; factor 1 = untreated enzyme, 0 = blocked. Cytochrome P450 2C9 (Homo sapiens), P11712. activation factor at 5 µM;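 active = activation factor of 2 or more for CYP2C9 at a 5 µM dose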;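 note: 0 = sulfaphenazole-blocked wells and 1 = vehicle-only wells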
Target sequence (P11712 whole entry, looked up): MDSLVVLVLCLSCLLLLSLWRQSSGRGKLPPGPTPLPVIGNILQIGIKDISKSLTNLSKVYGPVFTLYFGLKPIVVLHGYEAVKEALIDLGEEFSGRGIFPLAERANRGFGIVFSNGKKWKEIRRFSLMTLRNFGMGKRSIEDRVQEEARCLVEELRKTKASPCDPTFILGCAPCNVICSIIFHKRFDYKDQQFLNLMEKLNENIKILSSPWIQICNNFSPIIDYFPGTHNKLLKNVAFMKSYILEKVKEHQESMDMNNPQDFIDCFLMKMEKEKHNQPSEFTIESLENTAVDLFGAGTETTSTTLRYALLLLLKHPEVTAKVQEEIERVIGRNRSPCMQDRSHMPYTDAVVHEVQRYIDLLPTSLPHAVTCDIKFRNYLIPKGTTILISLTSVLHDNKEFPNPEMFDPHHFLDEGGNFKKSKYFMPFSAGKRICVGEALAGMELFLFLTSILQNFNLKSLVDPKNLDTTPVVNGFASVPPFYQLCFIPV
CYP2C19 act – human CYP2C19 activators, primary screen, biochemical, luminescence | Cytochrome P450 2C19 (Homo sapiens), P33261 | recombinant CYP2C19, luciferin-H EGE luminescence; hits give high values; 0 = fully inhibited enzyme, 1 = untreated enzyme | activation factor at 5 µM | 96,000 tested, under 10 active;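 active = activation factor of at least 2 at 5 µM in the primary screen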;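 note: 0 = wells with 2.5 mM tranylcypromine and 1 = vehicle-only wells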
CYP2C9 inhib – blockers of cytochrome P450 2C9 activity – biochemical, luminescence, ADME assay, primary screen | 96,000 compounds, 20% hits | CYP2C9 Supersomes, luciferin-H conversion | inhibition, % at 5 µM;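 active = blocking of liver enzyme CYP2C9 beyond about 50% at 5 µM, limit read from the data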
The depositor's hits bear a star; x = no result given. Sampled rows, rich in hits. Any-hit rate of the full collection: about 27%.

SMILES	sEH activator	sEH inhibitor	CYP2C19 inhib	CYP2C9 activ	CYP2C19 act	CYP2C9 inhib
O=C(Cc1ccc2c(c1)OCCO2)c1c(O)cc(O)cc1O	x	x	94*	0	0.1	96*
O=C(ON=C1CCN(S(=O)(=O)c2ccccc2)CC1)c1cccc(Cl)c1	-5	7	x	x	x	x
O=S(=O)(c1ccc(N2CCN(S(=O)(=O)c3ccc4c(c3)OCCO4)CC2)nc1)N1CCCC1	-2	4	x	x	x	x
COc1ccccc1N(CC(=O)NC(C)(C)C)C(=O)Cn1nnc(-c2ccc(C)o2)n1	x	x	18	0.8	0.8	22
O=C(Nc1nc(-c2ccc(Cl)s2)cs1)c1cccs1	x	x	54*	0.1	0.5	85*
Cc1ccc(-n2c(C)nn(-c3ncc(C(F)(F)F)cc3Cl)c2=O)cc1	5	-7	4	0.9	1	11
Clc1ccccc1-c1nc2ccccc2c2nncn12	9	-10	62*	0.8	0.4	16
O=C(CSc1nc(-c2ccccc2Cl)ns1)NCc1ccco1	-10	10	36	0.4	0.6	63*
CC1CCCCC1NC(=O)CN1CCC(O)(c2ccc(F)cc2)CC1 (stereo not given)	5	-7	6	0.9	0.9	8
O=C(c1ccco1)N1CCN(c2nc(C3CC3)nc3sc4c(c23)CCCC4)CC1	-5	6	36	0.3	0.6	70*
COc1ccc(/C=C2\CCc3ccccc3C2=O)cc1OC	8	-8	30	0.5	0.7	53*
COC(=O)COc1nc(C)c(Br)c(OC)n1	1	2	5	1	1	2
O=C(NNC(=O)c1ccco1)c1cccc([N+](=O)[O-])c1	2	-1	0	0.9	1	6
Cc1nc2ccccn2c1/C(O)=C1\C(=O)C(=O)N(CCN(C)C)C1c1cccnc1 (stereo not given)	15	-17	-4	1	1	-3
CCOC(=O)Nc1cccc(OCC(=O)Nc2ccccc2OC)c1	-5	6	x	x	x	x
CCOC(=O)C1CCCN(c2c(NCCN3CCCCC3CC)c(=O)c2=O)C1 (stereo not given)	-8	8	0	0.8	1	15
O=C1OCCC1Sc1nc2ccccc2s1 (stereo not given)	12	-10	62*	1.9	0.4	-88
Cc1cc(C)cc(NC(=O)c2ccc(CNc3c(N4CCOCC4)c(=O)c3=O)cc2)c1	x	x	-16	1.1	1.2	-7
COC(=O)C1C2C=CC(C3CC23)C1C(=O)OCC(=O)c1ccc(OC)cc1 (stereo not given)	-17	19	83*	0.6	0.2	38
CCn1c(CNC(=O)Cc2ccc(OC)cc2)nnc1SCC(=O)NC1CCCCC1	1	1	14	0.7	0.9	27
O=C(COC(=O)c1ccccc1OCc1ccc(Cl)cc1)NC1CC1	5	-2	75*	0.4	0.3	62*
O=C(c1ccc2c(c1)OCCO2)N(c1ccccn1)C1CCCCC1	-12	14	26	0.5	0.7	52*
CC(=O)c1cccc(NC(=O)N2CCCC2C(=O)Nc2cccc(C)c2)c1 (stereo not given)	-2	2	45	0.5	0.6	53*
O=S(=O)(c1ccccc1)c1cnn(-c2ccccc2)c1-c1ccc(Cl)cc1	0	2	55*	0.8	0.4	23
CCOc1cc(CN2CCCCC2)ccc1OC	18	-14	9	1.1	0.9	-13
SMILES	sEH activator	sEH inhibitor	CYP2C19 inhib	CYP2C9 activ	CYP2C19 act	CYP2C9 inhib
Cc1cccc(SCc2noc(C(=O)NCC3CCCO3)c2C(=O)O)c1 (stereo not given)	-2	8	13	0.7	0.9	28
Cn1nnnc1CCOCCc1nnnn1C	2	-1	-2	1	1	2
O=C1CC(N2CCSCC2)C(=O)N1CCc1ccccc1 (stereo not given)	1	4	16	1.1	0.8	-9
COc1ccc(-c2oc(NC(C)=O)c(C#N)c2-c2ccc(OC)cc2)cc1	5	-6	57*	0.3	0.4	72*
O=C(Nc1ccc(F)cc1F)c1ccc(-n2cncn2)nc1	-3	5	100*	0.2	0	76*
CCOC(=O)CCNC(=O)Nc1ccc2nc(C)n(Cc3ccccc3Cl)c(=O)c2c1	-20	20	55*	0.1	0.4	94*
Cc1ccc(CS(=O)(=O)CCC(=O)NCCN2CCCC2)cc1	-3	2	-6	0.8	1.1	16
COc1ccc(C)cc1-n1nnnc1SCc1cn2ccsc2n1	2	-5	87*	0.6	0.1	40
COCCNC(=O)c1c(NC(=O)c2nc(SC)ncc2Cl)sc2c1CCCC2	8	-10	-6	1	1.1	-1
Nc1nc2ccc(O)cc2s1	5	-4	x	x	x	x
C=CCNC(=O)c1c2c(nc3ccccc13)-c1ccccc1CC2	-4	5	23	0.4	0.8	62*
COc1ccccc1C(=O)NC(CCSC)C(=O)NCC(c1ccco1)N(C)C (stereo not given)	7	-6	69*	0.3	0.3	67*
CCS(=O)(=O)c1ccc2c(c1)N(S(C)(=O)=O)CC(C(=O)NCc1ccccc1OC)O2 (stereo not given)	-8	8	17	0.4	0.8	62*
O=C1OCc2cc(NS(=O)(=O)c3cccs3)ccc21	-3	7	76*	0.1	0.2	89*
Cn1c(=O)[nH]c(=O)c2c1nc(N1CCOCC1)n2CC(O)COc1ccccc1 (stereo not given)	10	-10	18	0.2	0.8	75*
CCOC(=O)C1CCCCN1Cc1ccc(F)cc1 (stereo not given)	8	-13	66*	1.1	0.3	-9
Cc1occc1-c1nnc(SCC(=O)NCCc2ccccc2)n1C(C)c1ccccc1 (stereo not given)	x	x	26	0.2	0.7	84*
COC(=O)CSc1c(-c2ccccc2)c2cc(Cl)ccc2[nH]c1=O	11	-10	34	0.7	0.7	32
COc1ccc(S(=O)(=O)N(CC(=O)N2CCOCC2)Cc2ccccc2)cc1C	6	-7	72*	0.7	0.3	27
O=C(Nc1c(F)cccc1F)c1ccc(-n2cncn2)nc1	6	-2	93*	0.5	0.1	48
